# Assay results as given in PubChem BioAssay (NCI).
# The panel holds about 79,000 compounds, 15% with a hit somewhere; the sample as a whole holds those more often. A number with no mark means an inactive call. Active and inactive are the calls of the source. Rule as the data show it: active = growth inhibition above about 70%; inactive = the rest.
# Assays:
# [1] = NCI Yeast Anticancer Drug Screen. Data for the rad52 strain (AID 147);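 also: 0% = growth of vehicle-treated control cultures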; conditions: S. cerevisiae rad52 mutant growth inhibition, active compounds read high
# In short: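 Genetically altered yeast (DNA damage repair defect) treated with compound; inhibition calculated relative to vehicle.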
# [2] = NCI Yeast Anticancer Drug Screen. Data for the wt1 strain (AID 149);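 also: 0% = growth of vehicle-treated wt1 cultures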; conditions: S. cerevisiae wt1 strain (SPY 50644) growth inhibition, active compounds read high
# In short: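 Using yeast strain wt1, compound-induced growth inhibition was determined against vehicle-treated cultures.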
# [3] = NCI Yeast Anticancer Drug Screen. Data for the rad50EPP+ strain (AID 151);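 also: 0% = growth of vehicle-treated control cultures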; conditions: S. cerevisiae rad50 mutant strain, active compounds read high
# In short: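 Strain rad50EPP+; compound exposure; % growth inhibition vs vehicle.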
# [4] = NCI Yeast Anticancer Drug Screen. Data for the mgt1 strain (AID 153); conditions: S. cerevisiae mgt1 mutant growth inhibition, active compounds read high
# In short: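 Read-out: yeast growth inhibition vs vehicle control. Strain mgt1, drawn from a panel altered in DNA damage repair or cell cycle control.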
# [5] = NCI Yeast Anticancer Drug Screen. Data for the rad50 strain (AID 155);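 also: 0% = growth of vehicle-only cultures of the same strain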; conditions: S. cerevisiae rad50 strain growth inhibition, active compounds read high
# In short: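 Relative growth inhibition (compound vs vehicle) was measured in yeast with a defined repair-gene alteration.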
# [6] = NCI Yeast Anticancer Drug Screen. Data for the mec2-1 strain (AID 157); conditions: S. cerevisiae mec2-1 strain, active compounds read high
# In short: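 Cells of the genetically defined mec2-1 yeast strain are incubated with test compound. Inhibition of growth is calculated against vehicle-treated controls.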
# [7] = NCI Yeast Anticancer Drug Screen. Data for the rad14 strain (AID 159);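 also: 0% = growth of vehicle-treated control cultures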; conditions: S. cerevisiae rad14 strain growth inhibition, active compounds read high
# In short: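 Screen for anticancer potential: a yeast strain altered in DNA damage repair is grown with compound, and reduced growth is quantified against vehicle controls.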
# [8] = NCI Yeast Anticancer Drug Screen. Data for the sgs1 mgt1 strain (AID 161);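 also: 0% = growth of cultures given vehicle only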; conditions: S. cerevisiae sgs1 mgt1 strain, active compounds read high
# In short: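 Mutant yeast exposed to compound; growth scored against vehicle-only wells.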
# [9] = NCI Yeast Anticancer Drug Screen. Data for the CLN2oe strain (AID 163);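 also: 0% = growth of vehicle-only control cultures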; conditions: S. cerevisiae CLN2oe strain, active compounds read high
# In short: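 Strain altered in cell-cycle control, incubated with compound; growth compared to solvent-treated controls.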
# [10] = NCI Yeast Anticancer Drug Screen. Data for the cln2 rad14 strain (AID 165);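 also: 0% = growth equal to vehicle treated cultures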; conditions: S. cerevisiae cln2 rad14 strain, active compounds read high
# In short: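 The screen exposed genetically defined yeast (cln2 rad14) to test compounds and scored growth inhibition relative to vehicle-treated controls.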
# [11] = NCI Yeast Anticancer Drug Screen. Data for the bub3 strain (AID 167); conditions: S. cerevisiae bub3 mutant strain, active compounds read high
# In short: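 Screening used yeast with an engineered genetic alteration affecting cell cycle control. Compound-exposed cultures were compared with vehicle cultures, and reduced growth was taken as inhibition.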
# [12] = NCI Yeast Anticancer Drug Screen. Data for the wt2 strain (AID 169);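 also: 0% = growth of vehicle-treated yeast cultures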; conditions: S. cerevisiae wt2 strain growth inhibition, active compounds read high
# In short: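 Steps: yeast strain treated with compound; growth recorded; inhibition calculated relative to cultures given vehicle alone.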
# [13] = NCI Yeast Anticancer Drug Screen. Data for the mlh1 strain (AID 171);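 also: 0% = growth of vehicle-treated control cultures of the same strain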; conditions: S. cerevisiae mlh1 strain growth inhibition, active compounds read high
# In short: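 Yeast screen: mutant strain plus compound, growth scored against vehicle control wells.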
# [14] = NCI Yeast Anticancer Drug Screen. Data for the sgs1 strain (AID 173);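 also: 0% = growth of vehicle-only control cultures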; conditions: S. cerevisiae sgs1 mutant, active compounds read high
# In short: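 Inhibition of yeast growth served as the measure. The mutant strain was treated with each compound, and growth was normalised to cultures receiving vehicle alone.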
# [15] = NCI Yeast Anticancer Drug Screen. Data for the mlh1 rad18 strain (AID 175); conditions: S. cerevisiae mlh1 rad18 strain growth inhibition, active compounds read high
# In short: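 Compound-treated yeast growth, normalised to vehicle controls. Strain bears defined DNA repair mutations.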
# [16] = NCI Yeast Anticancer Drug Screen. Data for the rad18 strain (AID 177); conditions: S. cerevisiae rad18 mutant growth inhibition, active compounds read high
# In short: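 Inhibition values reflect reduced yeast growth compared with vehicle-treated controls, using a strain engineered with a DNA damage repair defect.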
# [17] = at 5.0 µM (retest, dose inferred, filed as 0.5)
# [18] = at 50.0 µM (retest, dose inferred, filed as 5.0)
structure (smiles),measurement,setting,value
[N-]=[N+]=NC1(c2ccccc2)C(=O)Nc2ccccc2C1=O (stereo not drawn),growth inhibition,[1]; at 1.2 µM,-2%
same,growth inhibition,[1]; at 3.7 µM,0%
same,growth inhibition,[1]; at 11.0 µM,4%
same,growth inhibition,[1]; at 33.0 µM,20%
same,growth inhibition,[1]; at 100.0 µM,49%
same,growth inhibition,[2]; at 1.2 µM,-4%
same,growth inhibition,[2]; at 3.7 µM,-2%
same,growth inhibition,[2]; at 11.0 µM,-3%
same,growth inhibition,[2]; at 33.0 µM,4%
same,growth inhibition,[2]; at 100.0 µM,22%
same,growth inhibition,[3]; at 1.2 µM,0%
same,growth inhibition,[3]; at 3.7 µM,3%
same,growth inhibition,[3]; at 11.0 µM,6%
same,growth inhibition,[3]; at 33.0 µM,9%
same,growth inhibition,[3]; at 100.0 µM,7%
same,growth inhibition,[4]; at 1.2 µM,-3%
same,growth inhibition,[4]; at 3.7 µM,-6%
same,growth inhibition,[4]; at 11.0 µM,8%
same,growth inhibition,[4]; at 33.0 µM,2%
same,growth inhibition,[4]; at 100.0 µM,27%
same,growth inhibition,[5]; at 1.2 µM,-4%
same,growth inhibition,[5]; at 3.7 µM,-2%
same,growth inhibition,[5]; [17],-4%
same,growth inhibition,[5]; at 11.0 µM,-20%
same,growth inhibition,[5]; at 33.0 µM,17%
same,growth inhibition,[5]; [18],14%
same,growth inhibition,[5]; at 50.0 µM,67%
same,growth inhibition,[5]; at 100.0 µM,37%
same,growth inhibition,[6]; at 1.2 µM,2%
same,growth inhibition,[6]; at 3.7 µM,2%
same,growth inhibition,[6]; [17],-23%
same,growth inhibition,[6]; at 11.0 µM,6%
same,growth inhibition,[6]; at 33.0 µM,19%
same,growth inhibition,[6]; [18],1%
same,growth inhibition,[6]; at 50.0 µM,81.3% (active)
same,growth inhibition,[6]; at 100.0 µM,33%
same,growth inhibition,[7]; at 1.2 µM,-3%
same,growth inhibition,[7]; at 3.7 µM,-1%
same,growth inhibition,[7]; at 11.0 µM,8%
same,growth inhibition,[7]; at 33.0 µM,12%
same,growth inhibition,[7]; at 100.0 µM,21%
same,growth inhibition,[8]; [17],-20%
same,growth inhibition,[8]; [18],16%
same,growth inhibition,[8]; at 50.0 µM,67.7%
same,growth inhibition,[9]; at 1.2 µM,-5%
same,growth inhibition,[9]; at 3.7 µM,-5%
same,growth inhibition,[9]; at 11.0 µM,3%
same,growth inhibition,[9]; at 33.0 µM,35%
same,growth inhibition,[9]; at 100.0 µM,61%
same,growth inhibition,[10]; [17],-3%
same,growth inhibition,[10]; [18],29%
same,growth inhibition,[10]; at 50.0 µM,81.1% (active)
same,growth inhibition,[11]; at 1.2 µM,-4%
same,growth inhibition,[11]; at 3.7 µM,-1%
same,growth inhibition,[11]; [17],-28%
same,growth inhibition,[11]; at 11.0 µM,18%
same,growth inhibition,[11]; at 33.0 µM,41%
same,growth inhibition,[11]; [18],61%
same,growth inhibition,[11]; at 50.0 µM,75.5% (active)
same,growth inhibition,[11]; at 100.0 µM,59%
same,growth inhibition,[12]; at 1.2 µM,-3%
same,growth inhibition,[12]; at 3.7 µM,-2%
same,growth inhibition,[12]; at 11.0 µM,1%
same,growth inhibition,[12]; at 33.0 µM,13%
same,growth inhibition,[12]; at 100.0 µM,22%
same,growth inhibition,[13]; at 1.2 µM,-2%
same,growth inhibition,[13]; at 3.7 µM,-5%
same,growth inhibition,[13]; at 11.0 µM,1%
same,growth inhibition,[13]; at 33.0 µM,12%
same,growth inhibition,[13]; at 100.0 µM,17%
same,growth inhibition,[14]; at 1.2 µM,-1%
same,growth inhibition,[14]; at 3.7 µM,2%
same,growth inhibition,[14]; at 11.0 µM,9%
same,growth inhibition,[14]; at 33.0 µM,27%
same,growth inhibition,[14]; at 100.0 µM,39%
same,growth inhibition,[15]; [17],-22%
same,growth inhibition,[15]; [18],46%
same,growth inhibition,[15]; at 50.0 µM,58%
same,growth inhibition,[16]; at 1.2 µM,-2%
same,growth inhibition,[16]; at 3.7 µM,1%
same,growth inhibition,[16]; at 11.0 µM,7%
same,growth inhibition,[16]; at 33.0 µM,19%
same,growth inhibition,[16]; at 100.0 µM,50%
